# Laboratory results taken from PubChem BioAssay (NCI).
# Where “and” joins values, the source holds several entries; their conditions need not be identical. Identical values can stand only once. Compounds without any hit were thinned out: in the full panel of roughly 83,000, 20% have a hit.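 The test compound was applied at a single concentration to cells in 96-well plates for 48 hours, and percent growth was recorded.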 Calls of active or inactive are those of the source. The calls were made as follows: active = growth percent below 10; inactive = the rest.
# Tests used:
# Assay in all cases: NCI-60 one-dose screen, 48 h (100 = growth as untreated, 0 = no growth, -100 = all killed)
# Conditions in all cases: 10 µM unless noted
# SK-MEL-2 melanoma = system: SK-MEL-2 melanoma
# EKVX NSCLC = system: EKVX NSCLC
# SN12C renal = system: SN12C renal
# UO-31 renal = system: UO-31 renal
# TK-10 renal = system: TK-10 renal
# ACHN renal = system: ACHN renal
# CAKI-1 renal = system: CAKI-1 renal
# A498 renal = system: A498 renal
# HL-60(TB) leukemia = system: HL-60(TB) leukemia
# CCRF-CEM leukemia = system: CCRF-CEM leukemia
SMILES,growth (SK-MEL-2 melanoma),growth (EKVX NSCLC),growth (SN12C renal),growth (UO-31 renal),growth (TK-10 renal),growth (ACHN renal),growth (CAKI-1 renal),growth (A498 renal),growth (HL-60(TB) leukemia),growth (CCRF-CEM leukemia)
ClC1OC(Cl)(Cl)C(Cl)(Cl)OC1(Cl)Cl (configuration not stated),113% (inactive),100% (inactive),95.1% (inactive),81.4% (inactive),107% (inactive),99.7% (inactive),99% (inactive),131% (inactive),125% (inactive),
CO[C@H]1[C@H](O[C@@H]2C[C@@H]3C/C=C/C(=O)O[C@@H](CO)C[C@H](O)[C@@H]4C[C@H](C)[C@H](C/C=C\C=C\[C@H](C)C[C@H](C2)O3)O4)O[C@@H](C)[C@H](O)[C@H]1O,68.8% (inactive),28.7% (inactive),62.6% (inactive),33.3% (inactive),32.2% (inactive),66.4% (inactive),61.6% (inactive),60.6% (inactive),33.2% (inactive),58.7% (inactive)
O=[P+](O)c1cccnc1,106% (inactive),101% (inactive),102% (inactive),91.5% (inactive),103% (inactive),110% (inactive),102% (inactive),111% (inactive),107% (inactive),
O=[N+]([O-])c1cc(Cl)c(Cl)c([N+](=O)[O-])c1Cl,116% (inactive),122% (inactive),23.1% (inactive),5.47% (active),80.7% (inactive),-30.1% (active),-71.5% (active),108% (inactive),22.2% (inactive),15% (inactive)
O=C(CCCN1CCC2(CC1)C(=O)NCN2c1ccccc1)c1ccc(F)cc1,106% (inactive) and 78.5% (inactive),57.6% (inactive) and 80.6% (inactive),99.6% (inactive) and 84.2% (inactive),77.1% (inactive) and 66% (inactive),115% (inactive) and 99.1% (inactive),20.3% (inactive),91.6% (inactive) and 15.5% (inactive),50.3% (inactive) and 30.6% (inactive),100% (inactive) and 114% (inactive),
C[C@]12CCC3[C@@H](C[C@@H]4SC(Nc5ccccc5)=N[C@@]45CC(=O)CC[C@]35C)[C@@H]1CCC2=O (some centres not stated),6.9% (active),49.4% (inactive),-8.78% (active),-89% (active),-4.55% (active),-62.4% (active),-45.6% (active),63.7% (inactive),6.25% (active),
COc1c(O)cc2c(c1OC)-c1ccc(SC)c(=O)cc1C(NC(C)=O)CC2 (configuration not stated),59.8% (inactive),41.9% (inactive),48.7% (inactive),16.2% (inactive),48.7% (inactive),3.04% (active),19.3% (inactive),7.2% (active),-32.6% (active),
Cc1c2ccncc2c(C)c2c1[nH]c1ccccc12,-85.8% (active),-21.8% (active),-75.8% (active),-82.1% (active),-81.3% (active),-92.3% (active),-90.7% (active),-94.8% (active),-45.1% (active),
C[C@]12CCc3nc(-c4ccc(O)c(O)c4)sc3C1=CC[C@@H]1[C@@H]2CC[C@]2(C)C(=O)CC[C@@H]12,104% (inactive),95.7% (inactive),72.7% (inactive),43% (inactive),53.6% (inactive),51.3% (inactive),39.7% (inactive),113% (inactive),51.4% (inactive),47.5% (inactive)
O=c1[nH]c(=O)[nH]c(=O)[nH]1,66.7% (inactive),110% (inactive),120% (inactive),95.3% (inactive),140% (inactive),161% (inactive),92.7% (inactive),129% (inactive),88.8% (inactive),
Nc1nc(=S)nc(N)[nH]1,101% (inactive),92.9% (inactive),80.5% (inactive),74.1% (inactive),136% (inactive),103% (inactive),101% (inactive),98.4% (inactive),92.6% (inactive),
S=P(SP(=S)(c1ccccc1)c1ccccc1)(c1ccccc1)c1ccccc1,96.6% (inactive),97.6% (inactive),97.5% (inactive),95.2% (inactive),96.8% (inactive),99.4% (inactive),97.9% (inactive),98.3% (inactive),48.5% (inactive),-61.3% (active)
